# Results filed as inconclusive are left out. Entries that show only a call come without a potency. Activity calls are given as the source filed them. Unless noted, the call rests on the fitted dose curve; in most records, active means well fitted curve in the direction sought with a large enough effect; inconclusive means small, poorly fitted or top-dose-only effect, or another doubt; inactive means no such curve, though single readings can be large; an effect the other way counts as inactive or inconclusive.
# Assays:
# [1] = target: 3',5'-cyclic-AMP phosphodiesterase 4B (Homo sapiens) (UniProt Q07343); assay: qHTS Assay for Inhibitors of PDE-IV (AID 607; active means well fitted activation curve with a large enough effect in the main read-out, with a control signal flat, not every such curve was filed as active)
# Summary of the method: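 The readout is membrane depolarisation from a cAMP-sensing CNG channel, detected with a potential dye at ex 535/em 590. Cells were HEK293-derived (endogenous PDE-IV) at 1000 cells/well, titrated up to 22.9 uM final.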
# [2] = Cellular Toxicity (caspase-3) HepG2 (AID 654);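 further: cells exposed to compound for 16 hours before reading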
# Summary of the method: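 HepG2 cells (1500/well) in complete medium were treated with compounds for 16 hr at 37 °C. Caspase-3/7 activity was then read as luminescence from peptide-aminoluciferin cleavage. AC50 came from Hill fits, normalized to DMSO and 100 uM tamoxifen.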
# [3] = Cellular Toxicity (caspase-3) HUV-EC-C (AID 656)
# Summary of the method: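 Read-out: luminescence proportional to caspase 3/7 activity, measured 20 min after adding Caspase-Glo 3/7 reagent. Cells (HUV-EC-C) had received compound for 16 hr at 37°C. Increases relative to DMSO and 100 uM tamoxifen gave concentration-response AC50 values.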
# [4] = Cellular Toxicity (caspase-3) SHSY5Y (AID 657); further: potency means the concentration at half of the fitted maximal effect
# Summary of the method: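 Cells plated and incubated 5 h at 37 °C, dosed over a concentration range, incubated 16 h, then given Caspase-Glo 3/7 reagent for 1 h at room temperature before luminescence reading. Staurosporine (10 uM) defined full stimulation.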
# [5] = Cellular Toxicity (caspase-3) BJ (AID 658)
# Summary of the method: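 Readout: Caspase-Glo 3/7 luminescence increase in BJ cells after 16 hr treatment at 37 °C. Staurosporine and tamoxifen served as positive controls; AC50 values came from Hill modelling of data normalized to DMSO and 10 uM staurosporine.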
# [6] = Cellular Toxicity (caspase-3) MRC-5 (AID 659)
# Summary of the method: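 Concentration-dependent caspase 3/7 activation is measured in human normal lung fibroblasts (MRC-5) following 16-hour treatment. AC50 values come from standard Hill-equation modeling of luminescence normalized to DMSO and 10 uM staurosporine.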
# [7] = Cellular Toxicity (caspase-3) Mesangial (AID 660);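 further: cells exposed to compound for 16 h before the caspase read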
# Summary of the method: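 Human renal glomerular mesangial cells (1000/well) were treated with compounds for 16 h at 37 °C in complete medium, then caspase 3/7 activity was read by Caspase-Glo luminescence. Data were normalized to DMSO and 100 uM tamoxifen; AC50 from Hill fits.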
# [8] = Cellular Toxicity (caspase-3) SK-N-SH (AID 661)
# Summary of the method: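 SK-N-SH human neuroblastoma cells (1500/well) were treated with compounds for 16 hr at 37 °C in complete medium; caspase 3/7 activity was read by Caspase-Glo luminescence. AC50 came from Hill fits of data normalized to DMSO and 10 uM staurosporine.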
# [9] = Cellular Toxicity (caspase-3) H-4-II-E (AID 663); settings: Potency: caspase-3 activation; further: potency means the concentration at half of the fitted maximal effect;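 on caspase-3 activation: cells exposed to compound for 16 hr before readout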
# Summary of the method: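 Apoptosis induction is scored as increased luminescence from caspase 3/7 substrate cleavage in rat hepatoma H-4-II-E cells exposed to compound for 16 hr. Activity is scaled between DMSO and 100 uM tamoxifen.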
# [10] = Cellular Toxicity (caspase-3) Hek293 (AID 664);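 further: cells exposed to compound for 16 h at 37 °C before readout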
# Summary of the method: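 HEK293 cells were exposed to compounds in complete medium for 16 hr at 37 °C, then caspase-3/7 activity was read by Caspase-Glo 3/7 luminescence after 20 min at room temperature. Data normalized to DMSO and 100 uM tamoxifen; AC50 from Hill fits.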
# 3',5'-cyclic-AMP phosphodiesterase 4B (Homo sapiens), sequence (Q07343 whole entry, looked up): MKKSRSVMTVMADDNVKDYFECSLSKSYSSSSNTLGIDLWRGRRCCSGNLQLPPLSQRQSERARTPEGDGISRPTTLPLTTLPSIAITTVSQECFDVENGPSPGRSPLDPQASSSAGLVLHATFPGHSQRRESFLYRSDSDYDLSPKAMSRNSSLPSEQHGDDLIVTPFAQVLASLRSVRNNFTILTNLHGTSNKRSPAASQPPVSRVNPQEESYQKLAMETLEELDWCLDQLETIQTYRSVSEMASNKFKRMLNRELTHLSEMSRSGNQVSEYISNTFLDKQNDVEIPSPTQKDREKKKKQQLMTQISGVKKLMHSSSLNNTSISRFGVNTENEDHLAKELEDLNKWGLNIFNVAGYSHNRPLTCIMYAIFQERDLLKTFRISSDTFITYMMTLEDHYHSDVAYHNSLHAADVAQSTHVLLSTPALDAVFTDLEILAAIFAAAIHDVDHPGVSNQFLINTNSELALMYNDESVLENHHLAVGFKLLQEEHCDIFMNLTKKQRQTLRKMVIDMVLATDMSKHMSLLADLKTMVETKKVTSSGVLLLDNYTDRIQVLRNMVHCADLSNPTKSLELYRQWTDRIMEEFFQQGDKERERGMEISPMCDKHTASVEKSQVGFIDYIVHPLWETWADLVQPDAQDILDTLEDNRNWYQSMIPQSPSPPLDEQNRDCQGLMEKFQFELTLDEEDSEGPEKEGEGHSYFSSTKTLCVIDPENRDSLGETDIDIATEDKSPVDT
SMILES,outcome [1],outcome [2],outcome [3],Potency [4],outcome [5],outcome [6],outcome [7],outcome [8],Potency [9],outcome [10]
CC(C)N(CCC(=O)c1ccc2ccccc2c1)Cc1ccccc1,inactive,–,–,–,–,–,–,–,–,–
CC(C)(C)c1ccc(O)c(O)c1,–,inactive,inactive,inactive,inactive,inactive,inactive,inactive,inactive,inactive
Clc1ccc2c(c1)N=C(N1CCNCC1)c1ccccc1N2,inactive,–,–,–,–,–,–,–,–,–
O=C(O)/C=C(\CC(=O)O)C(=O)O,inactive,–,–,–,–,–,–,–,–,–
Oc1ccccc1,–,inactive,inactive,inactive,inactive,inactive,inactive,inactive,inactive,inactive
CC(=O)OC/C=C(C)/C=C/C=C(C)/C=C/C1=C(C)CCCC1(C)C,–,inactive,inactive,inactive,inactive,inactive,inactive,inactive,inactive,–
NC(N)=NCCCCN=C(N)N,inactive,–,–,–,–,–,–,–,–,–
Brc1ccccc1-c1ccccc1,–,inactive,inactive,inactive,inactive,inactive,inactive,inactive,inactive,inactive
CN(C(=O)C(Cl)Cl)c1ccc(OC(=O)c2ccco2)cc1,inactive,–,–,–,–,–,–,–,–,–
O=C1NC(c2cccc([N+](=O)[O-])c2)=CCN1c1ccccc1O,inactive,–,–,–,–,–,–,–,–,–
CN(C)c1cc2c(Nc3ccc4c(cnn4Cc4ccccc4)c3)ncnc2cn1,inactive,–,–,–,–,–,–,–,–,–
C[N+](C)(C)CCO,inactive,–,–,–,–,–,–,–,–,–
Nc1c2ccccc2nc2ccccc12,–,–,inactive,39.8 µM (active),–,inactive,inactive,–,31.6 µM (active),–
Nc1ccc(O)cc1,–,inactive,inactive,–,inactive,inactive,inactive,inactive,–,inactive
Cc1ncc(CO)c(CO)c1O,inactive,–,–,–,–,–,–,–,–,–
O=C(Oc1ccccc1)c1ccccc1O,–,inactive,inactive,inactive,inactive,inactive,inactive,inactive,inactive,inactive
COc1cc(C=O)ccc1O,–,inactive,inactive,inactive,inactive,inactive,inactive,inactive,inactive,inactive
CCCCCCCCCCCCCCCC[n+]1ccccc1,–,–,inactive,inactive,–,–,inactive,–,–,inactive
Nc1cccc2c(N)cccc12,–,inactive,inactive,inactive,inactive,inactive,inactive,inactive,inactive,inactive

SMILES,outcome [1],outcome [2],outcome [3],Potency [4],outcome [5],outcome [6],outcome [7],outcome [8],Potency [9],outcome [10]
Cc1ccc(O)cc1,–,inactive,inactive,inactive,inactive,inactive,inactive,inactive,inactive,inactive
Nc1c[n+](N2CCOCC2)no1,inactive,–,–,–,–,–,–,–,–,–
C1=CC2C3C=CC(C3)C2C1 (configuration not stated),–,inactive,inactive,inactive,inactive,inactive,inactive,inactive,inactive,inactive
CC(C)C(C)(C)C(C)(C)C(C)(C)S,–,inactive,inactive,inactive,inactive,inactive,inactive,inactive,inactive,inactive
CC(C)(c1ccc(O)cc1)c1ccc(O)cc1,–,inactive,inactive,inactive,inactive,inactive,inactive,inactive,inactive,inactive
OCc1c[nH]c2ccccc12,–,inactive,inactive,inactive,inactive,inactive,inactive,inactive,inactive,inactive
O=C(CCCCC(=O)Nc1c(I)cc(I)c(C(=O)O)c1I)Nc1c(I)cc(I)c(C(=O)O)c1I,inactive,–,–,–,–,–,–,–,–,–
NCC(=O)O,inactive,–,–,–,–,–,–,–,–,–
c1ccc2occc2c1,–,inactive,inactive,inactive,inactive,inactive,inactive,inactive,inactive,inactive
CCOC(=O)NNc1nncc2ccccc12,inactive,–,–,–,–,–,–,–,–,–
CCCC(=O)c1cc(O)c(O)cc1O,–,inactive,inactive,inactive,inactive,inactive,inactive,inactive,inactive,inactive
CCCCC(CC)COC(=O)c1ccccc1C(=O)O (configuration not stated),–,inactive,inactive,inactive,inactive,inactive,inactive,inactive,inactive,inactive
Brc1ccc([C@H]2CN3CCSC3=N2)cc1,inactive,–,–,–,–,–,–,–,–,–
O=C(c1ccccc1)c1ccccc1,–,inactive,inactive,inactive,inactive,inactive,inactive,inactive,inactive,inactive
Cn1cnc2c(NCc3ccccc3)nc(NCCO)nc21,inactive,–,–,–,–,–,–,–,–,–
Cc1cc(C(C)(C)C)c(O)c(C(C)(C)C)c1,–,inactive,inactive,inactive,inactive,inactive,inactive,inactive,inactive,–
O=C(NO)c1ccccc1,–,inactive,inactive,inactive,inactive,inactive,inactive,inactive,inactive,inactive
COc1ccccc1N1CCN(CCN2C(=O)CC3(CCCC3)CC2=O)CC1,inactive,–,–,–,–,–,–,–,–,–

# From PubChem BioAssay (NCATS)
